# Measured values published in the OligoGym collection.
# Assays:
# Assay in all cases: pooled miR-30 sensor sort-seq; sequence = guide strand
# Conditions in all cases: shRNA
# SLC34A1 = target: SLC34A1
# SLC30A1 = target: SLC30A1
# SLC30A10 = target: SLC30A10
# SLC2A8 = target: SLC2A8
# Note: reference of the scale not given here.
sequence,measurement,setting,value
TGGACCACGAAGGTCATGCTGG,sensor-assay potency score (higher = more potent),SLC34A1,-0.818
TTGATTTAGAGCCTACACTAGC,sensor-assay potency score (higher = more potent),SLC30A1,-0.669
TAGTCATGTGTACACGTGCAGA,sensor-assay potency score (higher = more potent),SLC34A1,-1.32
TTAGAAACAAGAACTTCTTTGA,sensor-assay potency score (higher = more potent),SLC30A10,0.415
TTTTCAGCTTTAGTCCTCCTGG,sensor-assay potency score (higher = more potent),SLC30A1,-0.574
TTTACTACTACAATCACTGAAC,sensor-assay potency score (higher = more potent),SLC30A1,-0.0512
TTAATCTCTATCACAACAGCAG,sensor-assay potency score (higher = more potent),SLC30A1,0.193
TACACTAGCAAATTCAGGCTGA,sensor-assay potency score (higher = more potent),SLC30A1,0.702
ATTTGAAACATTCTATAGCTGC,sensor-assay potency score (higher = more potent),SLC30A10,-0.495
TAGATTGTTACTAAGTTCTAAA,sensor-assay potency score (higher = more potent),SLC30A1,-0.976
TGAGTCAGCAGGAAGCGCGGGG,sensor-assay potency score (higher = more potent),SLC2A8,-0.717
TTAGCTGCACACAGGAGCCGAG,sensor-assay potency score (higher = more potent),SLC2A8,-0.983
TAATCTCTATCACAACAGCAGG,sensor-assay potency score (higher = more potent),SLC30A1,-1.43
TTTAGTTTCAGGGACACAGAAC,sensor-assay potency score (higher = more potent),SLC2A8,-0.989
AAAAGGACACTGAAGATGCAGA,sensor-assay potency score (higher = more potent),SLC2A8,-0.924
ATCTCTGACATGAGGAGCCAGG,sensor-assay potency score (higher = more potent),SLC2A8,-1.73
TAGCTGCACACAGGAGCCGAGC,sensor-assay potency score (higher = more potent),SLC2A8,-1.45
TAAGCTATGATCTCACCTGAGC,sensor-assay potency score (higher = more potent),SLC30A10,-0.73
TTTGTTTAGGAACAGTTTGTAG,sensor-assay potency score (higher = more potent),SLC30A1,-1.09
TTAAGCTATGATCTCACCTGAG,sensor-assay potency score (higher = more potent),SLC30A10,-0.235
TAACACTGCCAGTTACACGGGT,sensor-assay potency score (higher = more potent),SLC30A10,-0.383
TTGGAACCCAGTGTGAGCGGGT,sensor-assay potency score (higher = more potent),SLC34A1,0.313
TAGTGTCCCACAACATTGCTTC,sensor-assay potency score (higher = more potent),SLC30A1,0.199
TTCTTCTCTAGATTGTTACTAA,sensor-assay potency score (higher = more potent),SLC30A1,-0.537
TTTGTTCCAGAGTCTTTCCTTT,sensor-assay potency score (higher = more potent),SLC2A8,0.354
TCTGCATAGAACATGACGGCGT,sensor-assay potency score (higher = more potent),SLC2A8,-0.336
TTTGTTAAGACTTTGTCCGTGG,sensor-assay potency score (higher = more potent),SLC30A10,0.766
TTAAGCATTTGAAACATTCTAT,sensor-assay potency score (higher = more potent),SLC30A10,0.231
TTGGTGAGGACGCAGATGCCTG,sensor-assay potency score (higher = more potent),SLC2A8,-1.08
TTTTGGGACCATCTGTAGCAGA,sensor-assay potency score (higher = more potent),SLC30A10,-0.988
